Activity calls are given as the source filed them.

A short description of one test: probe aLefty1 binding on compound microarray – biochemical, small-molecule microarray, 635/667 nm fluorescence, primary screen (AID 1153).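 Further: score merges spot fluorescence with signal-to-noise ratio from the scanned slide images.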 The settings on record: higher = more signal.
As to `C=CCC(OC(C)=O)[C@@H]1[C@@H](N(Cc2cc3ccccc3o2)C(=O)Cc2ccc(OC)cc2)c2cc(OCCCO)ccc2N1C(=O)c1ccc2ccccc2c1` (stereo partly drawn), the composite z-score was -0.0252.

Regarding `O=C1C2C=CC(C(O)c3c(F)cccc3Cl)N(Nc3ccccc3F)C2C(=O)N1c1ccccc1` (stereo not drawn), the composite z-score was determined as 0.19.

In the case of `CN(C)C(=O)[C@]1(Cc2ccccc2)N=C(c2ccc(OCCCO)cc2)O[C@@H]1c1ccccc1N=[N+]=[N-]`, the composite z-score is 0.008.

The nature of another test: plasmodial surface anion channel blockers, osmotic lysis – cell-based, P. falciparum Indochina, OD700, 1 h, primary screen (AID 1154). The settings on record: P. falciparum Indochina infected RBC osmotic lysis, higher = more signal, called active from +8 up or from −8 down.
For the compound `O=C(CS)NCCCCCNC(=O)[C@@H]1C[C@@H]2C(=O)NCC(=O)N2[C@@H]1c1cccc(OCCO)c1`, the z-score is 2.11 (inactive).

Take `O=C(CS)NCCCCCNC(=O)[C@H]1C[C@H]2C(=O)NCC(=O)N2[C@H]1c1cccc(OCCO)c1`: the z-score is 0.0198 (inactive).

Consider `CN(C)CCCCNC(=O)[C@@H]1C[C@@H]2C(=O)N[C@@H](CCCCN)C(=O)N2[C@@H]1c1ccc(O)cc1`, for which the z-score was 1.93 (inactive).

In the case of `COc1ccc(CCNC(=O)[C@@]2(C)c3ccccc3C(=O)N(c3ccc(C)cn3)[C@H]2c2ccc(CO)cc2)cc1`, the z-score was 2.01 (inactive).

On to `O=C(NCCN1CCOCC1)[C@@H]1c2ccccc2C(=O)N(Cc2cc(C(F)(F)F)cc(C(F)(F)F)c2)[C@H]1c1ccc(CO)cc1`, for which the z-score was 2.81 (inactive).

With `O=C(NCc1ccccc1)[C@@H]1c2ccccc2C(=O)N(C2Cc3ccccc3C2)[C@H]1c1ccc(CO)cc1`, the z-score is 3.46 (inactive).

For the compound `COCCOC(=O)N1C(=O)[C@@]2(c3cc(C#CC4(O)CCCCCC4)ccc31)[C@H](C(=O)Nc1nc3ccccc3s1)[C@H]1C(=O)O[C@H](c3ccccc3)[C@H](c3ccccc3)N1[C@@H]2c1ccccc1OCCO`, the z-score was 2.48 (inactive).

Consider `CC1CC/C=C\[C@H]2OC34C=CCN(c5ccc6ccccc6c5)C(=O)[C@H]3N(CCO)C(=O)[C@@H]4C2C(=O)O1` (stereo partly drawn), for which the z-score is 3.56 (inactive).

With `O=C1O[C@@H](c2ccccc2)[C@@H](c2ccccc2)N2[C@@H](c3ccc(OCCO)cc3)[C@]3(C(=O)Nc4ccc(C#CCCO)cc43)[C@@H](C(=O)NC[C@H](O)c3ccccc3)[C@H]12`, the z-score was 3.19 (inactive).

Turning to `O=C1OCCC/C=C\[C@H]2OC34C=CCN(c5ccc6ccccc6c5)C(=O)[C@H]3N(CCCCCO)C(=O)[C@@H]4C12` (stereo partly drawn), the z-score is 0.29 (inactive).

As for `CC(C)CNC(=O)[C@@]1(Cc2ccccc2I)c2ccccc2C(=O)N(Cc2ccccc2C(F)(F)F)[C@H]1c1ccc(CO)cc1`, the z-score is 1.23 (inactive).

As to `C#CCOc1ccc(C[C@@H](C(=O)OC)N(CC#C)[C@@H](/C=C/C2CC2)[C@H](O)Cc2ccccc2)cc1`, the z-score was 1.7 (inactive).

As for `CCOC(=O)[C@H]1C/C=C/C[C@H](C(=O)OCC)C(=O)O[C@H]2[C@@H](OC)O[C@H](CO)[C@@H](OC(=O)c3ccc(Br)cc3)[C@@H]2OC1=O`, the z-score is 2.35 (inactive).

Consider `O=C1[C@@]23C=C(Br)[C@H](C[C@@H]2COC3)[C@]12CO2`, for which the z-score is 0.483 (inactive).

On to `O=C1NC(=O)C2C1C=CC(C(O)c1ccc(-c3ccccc3)s1)N2Nc1ccc(Cl)cc1Cl` (stereo not drawn), for which the z-score was 2.29 (inactive).

For `C=C(C(=O)CC[C@H](OC(C)=O)c1ccccc1OCCO)C(C)C`, the z-score is 2.27 (inactive).

For `O=C1C2C=CC(C(O)COCc3ccccc3)N(Nc3ccc([N+](=O)[O-])cc3)C2C(=O)N1c1ccccc1` (stereo not drawn), the z-score is 9.2 (active).

With `COCC(=C=CC[C@H](O)c1cccc(OCCO)c1)CCO`, the z-score is 2.69 (inactive).

With `NCCCCCCNC(=O)[C@H]1C[C@H]2C(=O)N[C@@H](Cc3ccccc3)C(=O)N2[C@H]1c1cccc(OCCO)c1`, the z-score is 5 (inactive).

As for `CCCCCN1CC=CC23O[C@@H]4C=CCOC(=O)[C@@H]4[C@H]2C(=O)N(C(C)CO)[C@@H]3C1=O` (stereo partly drawn), the z-score is 0.59 (inactive).

As to `CC(c1ccccc1)C(O)C1C=CC2C(=O)N(C)C(=O)C2N1NC(=O)OC(C)(C)C` (stereo not drawn), the z-score is 0.667 (inactive).

As to `COCCCNC(=O)[C@@H]1c2ccccc2C(=O)N(Cc2ccccc2)[C@H]1c1ccc(CO)cc1`, the z-score is 0.481 (inactive).

In the case of `COCCOC(=O)N1C(=O)[C@@]2(c3cc(C#CCCO)ccc31)[C@H](c1ccc(OCCO)cc1)N1[C@H](c3ccccc3)[C@H](c3ccccc3)OC(=O)[C@H]1[C@@H]2C(N)=O`, the z-score is 12.1 (active).

`COc1ccc(C(=O)Nc2ccc(CN3C(=O)[C@]4(O[C@H](CC(=O)N5CCC[C@H]5CO)[C@@H]([Si](C)(C)c5ccc(OC)cc5)[C@@H]4C)c4ccccc43)cc2)cc1`: the z-score was 7.69 (inactive).

As for `C=CC[C@]1(C(N)=O)COC(c2ccc(OCCCO)cc2)=N1`, the z-score was 3.06 (inactive).

Consider `COC(=O)[C@@]1(Cc2ccccc2)[C@H]2c3cc(C(=O)N(C)C)n(CCc4c[nH]c5ccc(O)cc45)c3C[C@H]2CN1C(=O)c1ccccc1`, for which the z-score is 7.05 (inactive).

Regarding `COc1ccc(C#Cc2ccc3c(c2)[C@]2(C(=O)N3)[C@H](c3ccc(O)cc3)N3[C@H](c4ccccc4)[C@H](c4ccccc4)OC(=O)[C@H]3[C@@H]2C(=O)N2CCc3cc(OC)c(OC)cc3C2)cc1`, the z-score was 0.276 (inactive).

On to `O=C1OCCC=C[C@H]2OC34C=CCN(Cn5nnc6ccccc65)C(=O)[C@H]3N(CCO)C(=O)[C@@H]4C12` (stereo partly drawn), for which the z-score was 1.03 (inactive).

`CC(C)Cc1ccc(CN2CC[C@@H](N)C2)cc1`: the z-score is 0.483 (inactive).

For the compound `C[N+](C)(C)CCCCCCNC(=O)[C@H]1C[C@H]2C(=O)N[C@@H](Cc3ccccc3)C(=O)N2[C@H]1c1cccc(OCCO)c1`, the z-score is 10.3 (active).

As to `CO[C@H]1O[C@H](CO)[C@@H](OC(=O)Nc2ccc(Oc3ccccc3)cc2)[C@H](OC(=O)Nc2ccc3c(c2)OCO3)[C@@H]1OC(=O)Nc1ccc2c(c1)OCO2`, the z-score is 12.3 (active).

For `C=C(CCCC)/C(=C/C[C@@H](OC(C)=O)c1ccccc1OCCO)c1cc(C(=O)OC)ccc1OC`, the z-score was 27.1 (active).

In the case of `C=CCC(OC(C)=O)[C@@H]1[C@@H](N(Cc2cc3ccccc3o2)C(=O)Cc2ccc(OC)cc2)c2cc(OCCCO)ccc2N1C(=O)c1ccc2ccccc2c1` (stereo partly drawn), the z-score is 2.31 (inactive).

Take `O=C1C2C=CC(C(O)c3c(F)cccc3Cl)N(Nc3ccccc3F)C2C(=O)N1c1ccccc1` (stereo not drawn): the z-score was 6.75 (inactive).

Turning to `CN(C)C(=O)[C@]1(Cc2ccccc2)N=C(c2ccc(OCCCO)cc2)O[C@@H]1c1ccccc1N=[N+]=[N-]`, the z-score was 32.4 (active).
